Unmarked numbers belong to inactive results.
Test system: Vero E6 infected with SARS-CoV-2
Test: SARS-CoV-2 infection rate relative to infected DMSO; higher = more infection, active = 60 or less
Details: 24 h

| Compound | SARS-CoV-2 infection rate [%] |
| --- | --- |
| Cc1cc(=O)oc2c(C=O)c(O)ccc12 (10 µM) | 106 |
| CNC(=O)c1ccccc1Nc1cc(Nc2ccc(N3CCOCC3)cc2OC)ncc1C(F)(F)F (10 µM) | 111 |
| COc1ccc(C(=O)c2ccccc2)c(O)c1 [oxybenzone] (10 µM) | 102 |
| COc1ccc(-c2ccc3c(N4CCOCC4)nc(N4C[C@@H](C)O[C@@H](C)C4)nc3n2)cc1CO (0.833333 µM) | 110 |
| CCc1cc(/C(C)=N/OCc2ccc(C3CCCCC3)c(C(F)(F)F)c2)ccc1CN1CC(C(=O)O)C1 [siponimod] (10 µM) | 100 |
| Nc1ncnc2c1c(-c1ccc(Oc3ccccc3)cc1)nn2C1CCCC1 (10 µM) | 122 |
| CCN(CC)CCO[C@H]1CC[C@@]2(C)C(=CC[C@@H]3[C@@H]2CC[C@]2(C)C(=O)CC[C@@H]32)C1 (0.833333 µM) | 84 |
